aSyn UTR act – Activators via SNCA 5'UTR binding, MLPCN | alpha-synuclein 5'UTR reporter, activators screen | activity score, % (tested at 7.5 µM), hits read low | hit rate 7.1% among 300,000 | AID 1814; in the data active = activity score below about -60%
The depositor's hits bear a star. The list is a sample of the results.

SMILES	aSyn UTR act
COc1cc(OC)c(NC(=O)c2ccccc2F)cc1Cl	-122*
CC(C)Oc1ccc(C(=O)Nc2cccc3cccnc23)cc1	-136*
COc1ccc(/C(N)=N/OC(=O)Cc2cccs2)cc1	-129*
CCCC(=O)Nc1ccc2oc(-c3cccnc3)nc2c1	-80*
c1nc(Nc2ccc(N3CCOCC3)cc2)c2ccsc2n1	-63*
Cc1ccc2nc(SCC(=O)c3ccc(O)cc3O)[nH]c2c1	-220*
CC(O)CNCCCCOc1ccc(OCc2ccccc2)cc1 (stereo not drawn)	-93*
CN1N=C(/C=C/c2ccccc2)CCC1=O	-134*
O=C(NCCS(=O)(=O)NCCc1ccccc1)c1ccccc1	-62*
COc1ccc(C(=O)NCCC2=CCCCC2)cc1OC	-81*
Cc1cc(/C=C2\SC(N)=NC2=O)c(C)n1-c1ccc(F)cc1	-62*
CC1CCCCN1CCNC(=O)c1ccc2c(=O)n(CCc3ccccc3)c(=O)[nH]c2c1 (stereo not drawn)	-79*
CCN(CC)c1ccc(/C=C/c2ccc3ccc(OC)cc3[n+]2CC)cc1	-87*
O=[N+]([O-])c1ccc(O)c2ncccc12	72
Cc1cc(C)c2cc(C(=O)Nc3ccccc3)[nH]c2c1	-81*
Cn1cc(SCC(=O)Nc2nccs2)c2ccccc21	-165*
O=C(N/N=C/c1ccc(O)cc1)c1cccc(N/N=C/c2ccc(O)cc2)c1	-108*
O=C(Nc1ccnc(-c2cccnc2)n1)c1ccc(Cl)c(Cl)c1	-63*
O=C1CCCCC1Sc1nnc(Nc2ccccc2)s1 (stereo not drawn)	-127*
COc1ccc2nc(-c3ccc(Cl)cc3)cc(C(=O)O)c2c1	-72*
O=C1CCC2S/C(=C/Nc3ccc(C(F)(F)F)cc3)C(=O)N12 (stereo not drawn)	99
Nc1nnc(CC(=O)N/N=C/c2cccc(OCCOc3ccccc3)c2)s1	-120*
CCCC(=O)Nc1ccc(N2CCCCC2)cc1	-116*
O=C1C=C(N2CCCCC2)c2ccccc2C1=O	122
[O-][n+]1onc2c3ccnnc3ccc21	-119*
SMILES	aSyn UTR act
CCCCCCc1cc2cc(C(=O)Nc3ccccc3)c(=O)oc2cc1O	92
Cc1ccccc1-c1cc(-c2ccccc2O)n[nH]1	-183*
CCOC(=O)C1(Cc2cccc(OC)c2)CCCN(C(=O)c2ccc(OC)o2)C1 (stereo not drawn)	-126*
CC1(C)CC(CCNC(=O)CCl)(c2ccccc2)CCO1 (stereo not drawn)	-63*
Cn1nc(C(=O)Nc2nc3ccccc3[nH]2)ccc1=O	-94*
O=C(Nc1nc(-c2ccccn2)cs1)C1CC1	-111*
O=C1/C(=C/c2ccncc2)CCC/C1=C\c1ccncc1	-101*
CN(C)S(=O)(=O)c1ccc(C(=O)Nc2ccccn2)cc1	-70*
C[n+]1c2n(c3ccccc31)N=C(c1cc(C(C)(C)C)c(O)c(C(C)(C)C)c1)CS2	68
O=C(NC(=S)Nc1ccccc1)C1CCCCC1	-63*
O=C(/C=C/Nc1ccc(Oc2ccccc2)cc1)c1ccco1	-201*
COc1ccc(-c2csc(-c3ccc(C(=O)O)cc3)n2)cc1	-160*
CC12COC3(C(=O)Nc4ccc5ccccc5c4)CC1CCC32C (stereo not drawn)	-144*
Cc1ccccc1CSc1nnc(-c2ccncc2)o1	-86*
COCCN(C(C)=O)c1nnc(-c2ccccn2)s1	-66*
CN1CCN(c2ccc(NC(=O)N3CCc4ccccc43)cc2)CC1	70
COc1ccc(OCc2cccc(C(=O)NN)c2)cc1	67
O=C(NCCc1cccs1)c1ccc(Cl)c(Cl)c1	-209*
Cc1ccc(NC(=O)C(=S)NCc2ccco2)cc1	-135*
CCOc1cccc2sc(N(CCCN(C)C)C(=O)c3ccc(S(=O)(=O)N(CC)Cc4ccccc4)cc3)nc12	71
O=C(NCCc1ccccc1)c1ccco1	-85*
Cc1ccc(CSCC(=O)Nc2ccccc2F)cc1	-81*
CCC(=O)c1ccc(-c2ccccc2)cc1	-89*
Brc1ccc(-n2cnc(-c3ccccc3)c2)cc1	-136*
Cc1ccc(NC(=O)CSc2ccc(C(N)=O)cc2[N+](=O)[O-])cc1	-67*
SMILES	aSyn UTR act
Cc1ccc(NC(=O)CCSc2ccccn2)cc1	-145*
CCc1ccc(OCC(=O)NCc2ccco2)c(Br)c1	-70*
Cc1ccc(-c2noc(-c3ccno3)n2)cc1	-126*
Nc1c(C(=O)c2ccc(Cl)cc2)sc2nc3c(cc12)CCC3	-108*
Cn1cnc2c(N/N=C/c3cccs3)ncnc21	-67*
COc1ccc(CC(=O)N2CCc3ccccc32)cc1	-74*
COc1ccc(NC(=O)c2cc(C(C)C)on2)c(OC)c1	-244*
COC(=O)c1cnc(Oc2ccc(NC(=O)NC(=O)c3c(OC)cccc3OC)cc2)cc1C(F)(F)F	74
O=[N+]([O-])c1cc(-c2nnc(-c3ccccc3)o2)ccc1Oc1ccc(Cl)cc1	-95*
Cc1[nH]n(C(N)=S)c(=O)c1N=Nc1cccc([N+](=O)[O-])c1C	-164*
CCOC(=O)c1ccc(CSc2nnc(N)s2)cc1	-74*
Cc1nn(-c2nc3ccccc3s2)c(N)c1Sc1ccc(F)cc1	-212*
Cc1cccc(-c2noc(CSc3ccccc3)n2)c1	-170*
Cc1csc(-c2coc3cc(O)cc(C)c3c2=O)n1	-207*
COc1ccc2nc(C)cc(SCC(=O)N/N=C/c3cccc4ccccc34)c2c1	47
Cc1ccc2c(C)c(C(=O)N(C)C(C)c3ccon3)oc2c1C (stereo not drawn)	-149*
O=C(Nc1ccc(NC(=O)c2cccnc2Cl)cc1)c1cccc(Cl)c1	-102*
O=C(NCCc1ccccn1)c1cc2ccccc2o1	-102*
COc1cc(O)c2c(=O)c3c(OC)c(O)ccc3oc2c1	-78*
CCN(CC)C(=O)c1cc2sc3ccccc3c2s1	-134*
Cc1cc2oc(C(=O)Nc3cccnc3)c(C)c2cc1C	-114*
COc1ccc(C2CC(=O)c3ccccc3O2)cc1 (stereo not drawn)	-147*
Cn1cc(C(=O)N/N=C/c2cccs2)c2ccccc21	-181*
[O-]/C(=C(\C(=S)Nc1cccc2ccccc12)[n+]1ccccc1)c1ccc(Cl)s1	-63*
COc1cccc(-c2nc3ccc([N+](=O)[O-])cc3o2)c1	-120*
SMILES	aSyn UTR act
COCC(C)n1c(C)cc(C(=O)CSc2ncccn2)c1C (stereo not drawn)	-76*
c1ccc2c(C3=NNC(=NC4CCCCC4)SC3)c[nH]c2c1	-140*
CCOC(=O)CC(NC(=O)c1cc2cccc(OC)c2oc1=O)c1ccc(OC)cc1 (stereo not drawn)	-70*
COc1ccc(/C=C/C(=O)NC(=S)Nc2ccccn2)cc1	-94*
Cc1cc(C)cc(NC(=S)N=Nc2c(O)n(C)c3ccc(S(=O)(=O)N4CCOCC4)cc23)c1	63
O=C1CNC(=S)N1c1nc(-c2ccccc2)cs1	-141*
COc1ccc(/C=N/Nc2ncnc3sc(C)c(C)c23)cc1	-114*
CN1CCN(CC/C=C2/c3ccccc3Sc3ccc(S(=O)(=O)N(C)C)cc32)CC1	-97*

Screening results (PubChem)
